The source of these data is PubChem BioAssay (EPA / NIEHS).

The target of assay [1] is Paired box protein Pax-6 (Homo sapiens) (UniProt P26367). In words: ATG_Pax6_CIS: Attagene CIS-FACTORIAL HepG2 Assay for human Paired Box 6 (PAX6) (AID 2282956). Particulars: HepG2 CIS-FACTORIAL PAX6 reporter transcription, RNA readout; actives raise or lower the signal. An outline of the steps:
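Read-out is reporter transcript level, measured by RT-PCR with fluorescent primer extension and capillary electrophoresis after 24 h dosing of transfected HepG2 cells. Activity in either direction fitted relative to DMSO control.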

Assay [2] in a line: ATG_PXRE_CIS: Attagene CIS-FACTORIAL HepG2 Assay for human Pregnane X Receptor Element (PXRE) (AID 2282957). Particulars: HepG2 Attagene CIS-FACTORIAL PXRE reporter, mRNA; actives raise or lower the signal. An outline of the steps:
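Fluorescent capillary electrophoresis of amplified reporter cDNA gave the signal, collected 24 h after dosing HepG2 cells that held transfected cis-element reporter constructs.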

Assay [3] in a line: ATG_PPRE_CIS: Attagene CIS-FACTORIAL HepG2 Assay for human Peroxisome Proliferator-activated Response Element (PPRE) (AID 2282958). Particulars: HepG2 PPRE cis-element reporter, Attagene transcription factor profiling; actives raise or lower the signal. An outline of the steps:
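PPRE activity in HepG2: transient cis-reporter transfection, 24 h compound incubation, reporter mRNA by RT-PCR and CE fluorescence; gain/loss fitted against DMSO.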

Assay [4] in a line: ATG_RORE_CIS: Attagene CIS-FACTORIAL HepG2 Assay for human RAR-related Orphan Receptor Element (RORE) (AID 2282959). Particulars: HepG2 Attagene cis-factorial RORE reporter, mRNA; actives raise or lower the signal. The method, boiled down:
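A 24-hour exposure of transfected HepG2 hepatoma cells precedes RNA isolation and reporter RT-PCR. Labeled products are digested with HpaI and resolved by capillary electrophoresis, with gain or loss of signal scored relative to DMSO.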

Assay [5] can be described thus: ATG_Sox_CIS: Attagene CIS-FACTORIAL HepG2 Assay for human SRY-box transcription factor (SOX) (AID 2282960). Particulars: HepG2 Attagene cis-factorial SOX reporter, mRNA; actives raise or lower the signal. The method, boiled down: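 HepG2, cis reporter units, 24 h exposure. Reporter mRNA: RT-PCR → FAM labelling → HpaI → CE fluorescence. Bidirectional fit vs DMSO.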

The target of assay [6] is Transcription factor Sp1 (Homo sapiens) (UniProt P08047). In words: ATG_Sp1_CIS: Attagene CIS-FACTORIAL HepG2 Assay for human Specificity Protein 1 (Sp1) (AID 2282961). Particulars: HepG2 Sp1 cis-reporter transcription, actives raise or lower the signal. An outline of the steps:
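Liver-derived HepG2 cells, cis-element reporter library, 24 h treatment; RNA isolated, cDNA amplified with reporter-specific primers, FAM-labeled fragments sized on capillary analyzer. DMSO baseline, bidirectional curve fit.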

Assay [7] is described as follows: ATG_SREBP_CIS: Attagene CIS-FACTORIAL HepG2 Assay for human Sterol Regulatory Element Binding (SREBP) (AID 2282962). Particulars: HepG2 Attagene cis-factorial SREBP reporter, mRNA; actives raise or lower the signal. The method, boiled down: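 Endogenous SREBP activity read as cis-element-driven reporter transcript in transiently transfected HepG2, 24 h post-dosing; quantified via RT-PCR plus capillary electrophoresis of fluorescent fragments. Gain or loss of signal fitted relative to DMSO baseline.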

For assay [8], the target named is Signal transducer and activator of transcription 3 (Homo sapiens) (UniProt P40763). Description: ATG_STAT3_CIS: Attagene CIS-FACTORIAL HepG2 Assay for human Signal Transducer and Activator of Transcription 3 (STAT3) (AID 2282963). Particulars: HepG2, Attagene cis-factorial STAT3 reporter transcription; actives raise or lower the signal. An outline of the steps: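 Cis-factorial format: endogenous transcription factors in HepG2 drive transfected reporter units. After 24 h treatment, reporter RNA was reverse-transcribed, amplified, FAM-labelled and HpaI-digested before CE analysis; activity scored in both directions against DMSO.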

A short description of assay [9]: ATG_TA_CIS: Attagene CIS-FACTORIAL HepG2 Assay for human TA Basal Promoter (AID 2282964). Particulars: HepG2 Attagene CIS-factorial TA basal promoter reporter; actives raise or lower the signal. The method, boiled down: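 Cis-factorial format in HepG2: reporters report endogenous factors, not chimeric Gal4 fusions. After 24 h treatment, reporter transcripts were measured by RT-PCR-capillary electrophoresis fluorescence, analysed bidirectionally versus DMSO.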

Assay [10] is described as follows: ATG_TCF_b_cat_CIS: Attagene CIS-FACTORIAL HepG2 Assay for human T-Cell-Factor with beta-catenin (TCF/b-cat) (AID 2282965). Particulars: HepG2 TCF/beta-catenin cis-reporter transcription, actives raise or lower the signal. An outline of the steps:
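Measured: reporter mRNA in HepG2 transiently transfected with cis-promoter reporter units, 24 h after chemical addition. Fitting was bidirectional, DMSO as negative control.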

Each structure is given as a SMILES string. Where “and” joins values, the source holds several entries; their conditions need not be identical. Equal values may be shown once. Some compounds were tested as several samples or in several runs, with calls that do not always agree. Calls of active or inactive are those of the source. The calls were made as follows: active = hit-call score of the fitted dose curve at least 0.9, where 1 is the maximum; inactive = score below 0.9.

Paired box protein Pax-6 (Homo sapiens), sequence (P26367 whole entry, looked up): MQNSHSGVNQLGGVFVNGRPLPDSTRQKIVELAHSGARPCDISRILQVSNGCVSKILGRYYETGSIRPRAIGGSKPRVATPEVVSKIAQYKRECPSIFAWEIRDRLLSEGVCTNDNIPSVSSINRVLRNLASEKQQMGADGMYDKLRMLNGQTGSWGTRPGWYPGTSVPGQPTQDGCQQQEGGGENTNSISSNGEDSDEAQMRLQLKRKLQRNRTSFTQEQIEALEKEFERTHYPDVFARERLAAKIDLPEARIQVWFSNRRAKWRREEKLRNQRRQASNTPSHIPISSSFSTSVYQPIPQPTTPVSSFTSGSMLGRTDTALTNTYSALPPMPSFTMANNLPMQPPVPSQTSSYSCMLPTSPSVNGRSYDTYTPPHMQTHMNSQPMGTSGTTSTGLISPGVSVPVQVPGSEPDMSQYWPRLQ
Signal transducer and activator of transcription 3 (Homo sapiens), sequence (P40763 whole entry, looked up): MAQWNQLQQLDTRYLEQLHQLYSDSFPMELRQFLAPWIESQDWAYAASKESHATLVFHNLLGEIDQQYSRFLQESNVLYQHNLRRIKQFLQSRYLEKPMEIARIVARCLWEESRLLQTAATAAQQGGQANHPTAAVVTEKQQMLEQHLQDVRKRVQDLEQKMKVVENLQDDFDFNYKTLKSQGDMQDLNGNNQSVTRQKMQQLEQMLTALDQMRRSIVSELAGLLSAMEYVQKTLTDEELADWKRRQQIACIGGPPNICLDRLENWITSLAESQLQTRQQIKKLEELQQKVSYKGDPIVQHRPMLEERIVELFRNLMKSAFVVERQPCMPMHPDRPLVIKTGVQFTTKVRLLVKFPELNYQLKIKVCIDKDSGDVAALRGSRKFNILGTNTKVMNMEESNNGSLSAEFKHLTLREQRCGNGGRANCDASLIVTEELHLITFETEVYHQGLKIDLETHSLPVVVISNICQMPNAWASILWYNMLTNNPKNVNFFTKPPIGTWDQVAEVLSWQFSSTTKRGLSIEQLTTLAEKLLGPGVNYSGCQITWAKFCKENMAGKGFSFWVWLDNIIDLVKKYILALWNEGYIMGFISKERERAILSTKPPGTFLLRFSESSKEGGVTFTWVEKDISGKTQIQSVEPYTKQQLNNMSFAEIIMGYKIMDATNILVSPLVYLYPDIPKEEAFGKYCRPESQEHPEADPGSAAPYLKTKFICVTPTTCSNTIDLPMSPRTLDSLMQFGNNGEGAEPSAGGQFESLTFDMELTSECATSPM
Transcription factor Sp1 (Homo sapiens), sequence (P08047 whole entry, looked up, the tested form may be a part): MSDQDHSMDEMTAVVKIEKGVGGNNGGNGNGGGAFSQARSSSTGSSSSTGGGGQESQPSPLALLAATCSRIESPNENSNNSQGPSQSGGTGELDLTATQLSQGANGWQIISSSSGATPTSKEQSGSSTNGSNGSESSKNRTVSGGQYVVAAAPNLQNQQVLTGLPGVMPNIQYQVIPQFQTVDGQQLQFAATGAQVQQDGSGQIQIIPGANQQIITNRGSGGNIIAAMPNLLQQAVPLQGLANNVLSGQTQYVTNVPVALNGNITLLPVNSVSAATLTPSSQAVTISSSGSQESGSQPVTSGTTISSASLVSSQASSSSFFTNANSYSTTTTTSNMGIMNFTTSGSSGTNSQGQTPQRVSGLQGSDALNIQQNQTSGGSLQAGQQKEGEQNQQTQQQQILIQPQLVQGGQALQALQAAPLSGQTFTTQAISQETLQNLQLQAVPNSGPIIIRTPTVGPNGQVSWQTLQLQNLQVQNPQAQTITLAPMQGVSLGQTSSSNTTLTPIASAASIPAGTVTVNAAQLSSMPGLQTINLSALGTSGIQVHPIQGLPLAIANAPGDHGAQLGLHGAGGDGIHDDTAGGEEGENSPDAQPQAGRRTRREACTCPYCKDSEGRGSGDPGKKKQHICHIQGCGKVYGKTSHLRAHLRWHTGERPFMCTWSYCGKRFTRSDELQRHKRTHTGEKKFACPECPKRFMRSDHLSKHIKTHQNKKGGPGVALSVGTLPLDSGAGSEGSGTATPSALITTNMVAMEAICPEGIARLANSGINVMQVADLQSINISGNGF

`CCCN(CCC)N=O`: the compound was classed as inactive in assay [1], in assay [2], in assay [3], in assay [4], in assay [5] and in assay [6]. Further, the compound was classed as inactive in assay [7], in assay [8], in assay [9] and in assay [10].
Regarding `CCC(C)(CC)c1cc(NC(=O)c2c(OC)cccc2OC)on1`, the compound was classed as inactive in assay [1], in assay [3], in [4], in [5], in assay [6] and in assay [8]. In addition, the call in [9] and in assay [10] was inactive. The AC50 in [2] is 0.202 µM (active); in assay [7], 10.8 µM (active).
As to `CCCCCCCCOC(=O)c1ccccc1C(=O)OCCCCCCCC`, the result in assay [1], in assay [3], in [4], in [5], in assay [6] and in [7] was inactive. The call in [8], in assay [9] and in assay [10] was inactive. In assay [2], the AC50 is 5.64 µM (active).
In the case of `CCCCCCCCCC[N+](C)(C)CCCCCCCCCC`, the AC50 in assay [1] is 7.61 µM (active); in [3] it was 185 µM (active); in assay [4], 19.8 µM (active); in [6], 190 µM (active); in assay [7], 3.63 µM (active); in assay [10] it was 11 µM (active). The compound was called inactive in [2], in [5], in assay [8] and in [9].
With `O=C(NC(=O)c1cc(F)c(F)cc1Cl)Nc1cc(F)ccc1N1CCC(C(=O)O)CC1`, the result in assay [1], in [3], in assay [4], in assay [5], in assay [6] and in assay [8] was inactive. Moreover, the compound was classed as inactive in [9] and in [10]. In addition, the AC50 in assay [2] and in assay [7] was 4.65 µM (active) each time.
As for `ClC1=C(Cl)[C@]2(Cl)[C@@H]3[C@@H](Cl)[C@H]4O[C@H]4[C@@H]3C1(Cl)C2(Cl)Cl`, the result in [1], in [3], in [4], in assay [5], in assay [8] and in assay [9] was inactive. Moreover, in [10], the result was inactive. Besides, the values for the AC50 in assay [2], in [6] and in [7] were 3.28 µM (active), 26.7 µM (active) and 51.4 µM (active), respectively.
For `C1CC2OC2CC1C1CO1` (configuration not stated), the result in assay [1], in assay [3], in [4], in assay [5], in assay [6] and in assay [7] was inactive. Moreover, the result in assay [8], in assay [9] and in assay [10] was inactive. In assay [2], the AC50 is 59.2 µM (active).
For `CCOCCOC(C)=O`, the call in assay [1], in [2], in assay [3], in assay [4], in assay [5] and in assay [6] was inactive. For the same compound, the result in assay [7], in assay [8], in assay [9] and in assay [10] was inactive.
In the case of `Cc1cccc([N+](=O)[O-])c1`, the call in assay [1], in [2], in assay [3], in assay [5], in [6] and in [7] was inactive. The result in assay [8], in assay [9] and in assay [10] was inactive.
In the case of `O=S(=O)(O)C(F)(F)C(F)(F)C(F)(F)C(F)(F)F`, the call in [1], in [2], in assay [3], in assay [4], in assay [5] and in [6] was inactive. Further, the compound was called inactive in assay [7], in assay [8], in [9] and in [10].
With `CN(C)c1nc(=O)n(C2CCCCC2)c(=O)n1C`, the compound was called inactive in assay [1], in assay [3], in assay [4], in [5], in [6] and in [7]. Besides, the result in assay [8], in assay [9] and in [10] was inactive. In addition, the AC50 in assay [2] is 50 µM (active).
Take `Clc1ccc(C(c2ccccc2Cl)C(Cl)(Cl)Cl)cc1` (configuration not stated): the AC50 in [1] is 70.5 µM (active); in assay [2], 3.54 µM (active) [middle of 4 runs]; in assay [6], 70.5 µM (active); in [7] it was 93.9 µM (active); in assay [9], 45.3 µM (active). Further, the outcome in assay [1], in assay [3], in assay [4], in [5], in assay [6] and in assay [7] was inactive. Also, the call in assay [8], in assay [9] and in assay [10] was inactive.
On to `CCC(C)c1cc([N+](=O)[O-])cc([N+](=O)[O-])c1O` (configuration not stated), for which the AC50 in [1] was 56.2 µM (active); in assay [3], 16.5 µM (active); in [4], 26.4 µM (active); in assay [5], 10.8 µM (active); in assay [6] it was 20.9 µM (active); in assay [7], 27.6 µM (active). The result in [2], in assay [8], in assay [9] and in [10] was inactive.
As to `Cc1ccccc1CO[C@@H]1C[C@@]2(C(C)C)CC[C@]1(C)O2`, the compound was classed as inactive in assay [1], in assay [4], in [5], in assay [6], in [8] and in assay [9]. The compound was classed as inactive in assay [10]. Moreover, the AC50 in [2] was 2.14 µM (active); in assay [3] it was 50 µM (active); in assay [7] it was 14.7 µM (active).
`CO/C=C(/C(=O)OC)c1ccccc1COc1cccc(C(F)(F)F)n1`: the AC50 in assay [1] is 31.9 µM (active); in [2], 3.54 µM (active); in assay [3], 37.3 µM (active); in [4] it was 23 µM (active); in assay [7] it was 4.44 µM (active); in [10], 26.4 µM (active). The compound was called inactive in assay [5], in assay [6], in assay [8] and in [9].
For `CCCCCCCCCc1ccc(O)cc1`, the result in assay [1], in assay [2], in assay [3], in assay [5], in assay [6] and in [7] was inactive. Moreover, the compound was classed as inactive in assay [8], in assay [9] and in assay [10]. Also, the AC50 in assay [2] is 169 µM (active) and 11.1 µM (active); in assay [8] it was 168 µM (active); in [10] it was 100 µM (active).
Turning to `OCC(O)CO`, the result in assay [1], in assay [2], in assay [3], in assay [4], in [5] and in assay [6] was inactive. Besides, the compound was classed as inactive in assay [7], in assay [8], in assay [9] and in assay [10]. Also, the AC50 in [2] was 15.9 µM (active); in [3], 26.1 µM (active).
In the case of `O=S(=O)(O)C(F)(F)C(F)(F)C(F)(F)C(F)(F)C(F)(F)C(F)(F)F`, the outcome in [1], in assay [4], in assay [5], in [6], in [7] and in assay [8] was inactive. Besides, the call in assay [9] and in assay [10] was inactive. The AC50 is 51.4 µM (active) [middle of 4 runs] in [2] and 97.7 µM (active) [middle of 4 runs] in [3].
